Data reported in PubChem BioAssay (EPA / NIEHS).
“And” between values parts separate entries of the source, which are not always exact repeats. Equal values may be shown once. Some compounds were tested as several samples or in several runs, with calls that do not always agree. The source made the active and inactive calls. The calls were made as follows: active = hit-call score of the fitted dose curve at least 0.9, where 1 is the maximum; inactive = score below 0.9.

The compounds below were run on Vascular cell adhesion molecule 1 (VCAM1), VCAM1 (gene 7412) (assay: BSK_4H_VCAM1: BioMAP Diversity Plus: 4H Assay for Vascular cell adhesion molecule 1 (VCAM1) Biomarker Activity (AID 2283033)). Settings: primary human endothelial cells (HUVEC); actives raise or lower the signal.
Protocol: BSK_4H is a cell-based, multiplexed-readout assay that uses umbilical vein endothelium, a human vascular primary cell, with measurements taken at 24 hours after chemical dosing in a 96-well plate.BSK_4H_VCAM1 is an assay component measured in the BSK_4H assay. It measures VCAM-1 antibody related to regulation of gene expression using ELISA technology.Data from the assay component BSK_4H_VCAM1 was analyzed into 1 assay endpoint. This assay endpoint, BSK_4H_VCAM1, was analyzed with bidirectional fitting relative to DMSO as the negative control and baseline of activity. Using a type of binding reporter, gain or loss-of-signal activity can be used to understand changes in the signaling as they relate to the gene VCAM1. Furthermore, this assay endpoint can be referred to as a primary readout, because this assay has produced multiple assay endpoints where this one serves a signaling function. To generalize the intended target to other relatable targets, this assay endpoint is annotated to the cell adhesion molecules intended target family, where the subfamily is Immunoglobulin CAM.
The levels of cell surface (or secreted, indicated by the prefix "s") biomarker endpoints were measured by ELISA. Overt cytotoxicity to cells in confluent adherent cultures (all systems other than the BT system) was assessed by measuring total protein levels using sulforhodamine B (SRB) staining in parallel cultures at the time of biomarker measurements, indicated as SRB endpoints. For proliferation assays for adherent cell types, individual cell types are cultured at sub-confluence and relative cell numbers quantified by SRB staining at time points optimized for each system (48 h: 3C and CASM3C systems; 72 h: BT and HDF3CGF systems; 96 h: SAg system). SRB was performed by staining cells with 0.1% SRB after fixation with 10% TCA and reading wells at 560 nm.Viability and proliferation of PBMC (T cells) was quantified by Alamar Blue reduction for the SAg and BT systems. For PBMC viability (referred to as PBMC Cytotoxicity within the assay endpoint names), cells were plated (75,000/well in a 96-well plate) and then chemical samples added for 1 h before addition of activators, SEB and TSST-1 (20 ng/mL final concentration each). Cells were incubated for 90 h. Then, Alamar Blue (20 uL/well) (Invitrogen, Cat DAL1100) was added for 6 h, and the plates were read with a fluorescence microplate reader at 546/580 nm (excitation/emission). For PBMC proliferation, cells were plated and activated as above but incubated for only 16 h prior to addition of Alamar Blue. Plates were read after 6 h.
`CN(C)Cc1cc(C(C)(C)C)c(O)c(C(C)(C)C)c1` was tested, and the outcome was “inactive”. With `Cc1cccnc1` the outcome was “inactive”. `CCC(C)=NO` was tested, and the outcome was “inactive”. For `Cc1c(C(N)=O)cc([N+](=O)[O-])cc1[N+](=O)[O-]`, the outcome was “inactive”. In the case of `CN(C)CCC(c1ccc(Cl)cc1)c1ccccn1` (stereo not drawn), the AC50 is reported as 0.756 µM (active). `CCC[Si](OC(C)=O)(OC(C)=O)OC(C)=O` was tested, and the outcome was “inactive”. For `CCCCC(CC)COC(=O)C=Cc1ccc(OC)cc1` (stereo not drawn), the AC50 was 5.26 µM (active) and 3.42 µM (active). With `CCCCCCC(O)CCCCCCCCCCC(=O)OC` (stereo not drawn) the outcome was “inactive”. With `Oc1cccc2ccccc12` the outcome was “inactive”. `OC(C(F)(F)F)(C(F)(F)F)C(O)(C(F)(F)F)C(F)(F)F` was tested, and the AC50 was 24.3 µM (active) and 30 µM (active). `CCCCCCCCCCCCCCCCCC[N+](C)(C)C` was tested, and the AC50 was 1.42 µM (active). With `O=C(C(=O)c1ccccc1)c1ccccc1` the outcome was “inactive”. For `CC(C)C1OCCN1CCOC(=O)NCCCCCCNC(=O)OCCN1CCOC1C(C)C` (stereo not drawn), the outcome was “inactive”. With `COc1cc(CNC(=O)CCCC/C=C/C(C)C)ccc1O` the outcome was “inactive”. For `COC(=O)/C=C\C(=O)OC`, the AC50 was 17.7 µM (active). For `CC[N+](CC)(CC(=O)Nc1c(C)cccc1C)Cc1ccccc1` (tested in a mixture with another compound), the outcome was “inactive”. `COc1ccc(C(=O)c2ccccc2O)c(O)c1` was tested, and the AC50 was 11.5 µM (active) and 14.2 µM (active). In the case of `CCCCCCCCCC/C=C/C1CC(=O)OC1=O` (stereo not drawn), the outcome is reported as “inactive”. For `CC(C)CC(=O)CC(C)CC(C)C` (stereo not drawn), the AC50 was 39.2 µM (active). In the case of `COc1ccccc1Oc1c(NS(=O)(=O)c2ccc(C(C)(C)C)cc2)nc(-c2ncccn2)nc1OCCO`, the outcome is reported as “inactive”. In the case of `O=[N+]([O-])c1cc(S(=O)(=O)Nc2ccccc2)ccc1Nc1ccccc1`, the AC50 is reported as 27.2 µM (active) and the outcome is reported as “inactive”. For `CN(C)c1ccc(C(c2ccccc2)c2ccc(N(C)C)cc2)cc1`, the AC50 was 20 µM (active). For `Sc1nc2ccccc2s1`, the outcome was “inactive”. `C1CN(CCOCCN2CCOCC2)CCO1` was tested, and the outcome was “inactive”. With `Cc1cc(-n2nc3ccc(Cl)cc3n2)c(O)c(C(C)(C)C)c1` the outcome was “inactive”. For `CCCCCCCCCCC1CO1` (stereo not drawn), the AC50 was 33.8 µM (active). With `CC[N+](CC)(CC(=O)Nc1c(C)cccc1C)Cc1ccccc1` the outcome was “inactive”.
